Screening data: PubChem, several laboratories
Hits are enriched below; roughly 4.1% of the tested compounds scored in any of these assays.
CHT PAM = CHT positive allosteric modulators, primary screen, cell-based, membrane potential dye, choline EC20. High affinity choline transporter 1 (Homo sapiens), Q9GZV3. CHT-expressing cells; stronger effect = higher value; LV-AA mutant CHT in HEK293 cells. B-score at 10 µM. actives 0.49% (n = 310,000). AID 488977, 2010;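 active means initial fluorescence not abnormally high and integrated response B-score, plate-corrected, over 3 SD above library mean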
Target sequence (Q9GZV3 whole entry, looked up): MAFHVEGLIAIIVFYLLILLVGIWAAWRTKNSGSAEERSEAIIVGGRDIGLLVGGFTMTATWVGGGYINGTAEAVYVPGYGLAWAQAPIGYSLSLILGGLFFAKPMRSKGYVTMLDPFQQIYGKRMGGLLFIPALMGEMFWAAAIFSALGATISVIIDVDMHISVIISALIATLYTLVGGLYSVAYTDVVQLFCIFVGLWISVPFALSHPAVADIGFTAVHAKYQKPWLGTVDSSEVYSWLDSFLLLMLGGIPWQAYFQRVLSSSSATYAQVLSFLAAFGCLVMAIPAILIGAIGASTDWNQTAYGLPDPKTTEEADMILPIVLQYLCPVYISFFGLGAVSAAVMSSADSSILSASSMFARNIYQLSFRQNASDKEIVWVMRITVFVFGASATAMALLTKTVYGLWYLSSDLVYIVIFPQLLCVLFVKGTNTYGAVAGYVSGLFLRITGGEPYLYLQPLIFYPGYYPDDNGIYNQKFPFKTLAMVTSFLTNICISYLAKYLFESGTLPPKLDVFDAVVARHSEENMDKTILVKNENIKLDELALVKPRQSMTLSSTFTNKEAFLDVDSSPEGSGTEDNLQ
MEKK2 mut-MEK5 = MEK5 binding signal on mutant MEKK2 PB1, primary screen, biochemical, multiplex bead flow cytometry, Alexa488-MEK5; AID 1530, 2009; Alexa488-MEK5 binding to MEKK2 mutant; percent response, % at 10 µM; actives 0.35% (n = 290,000); in the data active means percent response above about 24%, passing the limit was not always enough
CHT block = inhibitors of human choline transporter CHT. B-score at 10 µM. CHT-expressing cells, membrane potential dye, choline response; stronger effect = lower value. High affinity choline transporter 1 (Homo sapiens), Q9GZV3. actives 0.86% (n = 310,000);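 active means B-score over 3 SD under the library average, and starting fluorescence ratio not unusually high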;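 further: choline stimulus applied at its EC90 after an EC20 pre-addition; B-score computed on integrated fluorescence ratio after choline addition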
Mot1-301 SUMO = yeast Mot1-301 growth rescue at high temperature, primary screen, SUMOylation pathway inhibitor project, S. cerevisiae, ATP luminescence, 38.5C | S. cerevisiae Mot1-301 growth rescue; percent above DMSO median, 100 means doubled | growth rescue, % at 18.8 µM | actives 1% (n = 320,000) | AID 2716, 2010;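 active means every valid replicate shows activation above 250% relative to neutral control wells; inactive means the rest, any valid replicate at or below 250%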;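 further: OY570 slx delta 5 strain wells were the positive control but not used for scaling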
MEKK3 PB1 HTS = modulators of MEKK3-MEK5 PB1 binding, primary screen, biochemical, wildtype MEKK3, multiplex bead flow cytometry, Alexa488-MEK5; Mitogen-activated protein kinase kinase kinase 3 (Homo sapiens), Q99759; bead-based flow cytometry, Alexa488-MEK5 binding to MEKK3; actives lie on both sides; 0 = blocked by unlabeled MEK5, 100 = vehicle; actives 1.4% (n = 290,000); binding response (% of control), % at 10 µM; AID 1529, 2009;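 active means binding response more than 3 SD above or below the average of its plate-row segment, actives on both sides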;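 further: Alexa488 bead fluorescence after subtracting the streptavidin-only scavenger bead signal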
MEKK2 WT-MEK5 = modulators of MEK5 binding to wildtype MEKK2, primary screen, biochemical, multiplex bead flow cytometry, Alexa488-MEK5. Alexa488-MEK5 binding to MEKK2 WT; actives lie on both sides. binding response (% of control), % at 10 µM. actives 1.1% (n = 290,000). AID 1531, 2009; in the data active means binding response below about 67% or above about 130%
CHT block conf = CHT inhibitors, confirmation, cell-based, membrane potential dye, duplicate | shares compounds with CHT block | CHT-expressing cells, choline membrane potential dye; LV-to-AA substituted CHT, HEK293 cells | CHT activity remaining % of control (stronger effect = lower value), % at 10 µM | actives 70% (n = 2,400) | AID 493221, 2011;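 active means choline transporter activity left, mean of duplicates at 10 µM, below buffer-only control mean minus 3 SD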;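 further: depolarization triggered by choline at its EC90 following an EC20 pre-addition; 0% = hemicholinium-3 full block and 100% = buffer-only control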
HEK293 CHT ctr = membrane potential effects in parental HEK293, counter-screen for CHT inhibitor project, cell-based, membrane potential dye. shares compounds with CHT block. choline response; active = decrease or increase beyond buffer ±3SD. membrane potential ratio readout (active if shifted either direction beyond buffer ±3SD; no single direction) at 10 µM. actives 4% (n = 2,400);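 further: parental cells lack the transporter so any hit is non-specific; ratio is peak minus trough fluorescence over baseline after EC90 choline challenge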
* = called active by the depositor; i = inactive; nt = not tested or not shown.

SMILES	CHT PAM	MEKK2 mut-MEK5	CHT block	Mot1-301 SUMO	MEKK3 PB1 HTS	MEKK2 WT-MEK5	CHT block conf	HEK293 CHT ctr
O=c1c2ccccc2nc(SCc2ccncc2)n1CC1CCCO1 (configuration not stated)	i	4.0	-4.96*	0.2	103.0	101.0	38.1%*	i
O=C1c2cccnc2C(=O)N1Cc1ccc(S(=O)(=O)N2CCOc3ccc(Cl)cc32)cc1	i	0.0	-5.05*	13.3	102.0	101.0	i	i
O=C(CNCc1ccccc1)NCCCN1CCCC1=O	i	6.0	i	7.0	103.0	107.0	nt	nt
C[C@@]12C(=O)Nc3cc(Cl)ccc3C(=O)N1[C@H]1c3cc(Cl)ccc3OC[C@@H]1[C@@H]2c1ccccc1	nt	nt	nt	253.8	nt	nt	nt	nt
O=C(CCn1c(=O)c2ccccc2n(Cc2ccccc2)c1=O)NC1CCN(Cc2ccccc2)CC1	i	-21.0	i	-4.7	91.0	87.0	nt	nt
COc1ccc(S(=O)(=O)NCCc2cn3nc(C)c(C)nc3n2)cc1F	i	-7.0	i	7.5	98.0	96.0	nt	nt
COc1cc(O)ccc1C(=O)CCc1ccc(O)cc1	i	1.0	i	3.4	98.0	102.0	nt	nt
Cc1c(F)cccc1NS(=O)(=O)c1ccc(OCCNS(C)(=O)=O)cc1	i	-26.0	i	-5.7	59.0	68.0	nt	nt
CCC(C)Nc1nc2c(c(=O)[nH]c(=O)n2C)n1CCC(C)C (configuration not stated)	i	11.0	-8.35*	-12.5	105.0	104.0	i	i
CC(=O)N/C(=C\c1ccccc1)C(=O)OC(C)C(=O)c1ccccc1 (configuration not stated)	i	nt	i	14.6	nt	nt	nt	nt
O=C(c1cc(COc2ccc3c(c2)CCCC3)on1)N1CCCC1	i	5.0	i	26.1	103.0	104.0	nt	nt
CC(C)c1ccc(NC(=O)C2CC(=O)N=C(N)S2)cc1 (configuration not stated)	i	1.0	i	1.6	103.0	99.0	nt	nt
Cc1cccc(NC(=O)C2CCN(S(C)(=O)=O)CC2)c1C	i	1.0	-5.28*	-4.6	104.0	101.0	i	i
O=C(Nc1ccc2c(c1)OCCO2)c1ccc(S(=O)(=O)N2CCCCC2)cc1	i	-4.0	-6.06*	14.8	100.0	95.0	i	i
O=C(N/N=C/c1cc(Br)c(Br)o1)c1cccnc1	i	1.0	i	-5.7	123.0	105.0	nt	nt
Oc1c(Cl)cc(Cl)cc1C=Nc1ccc2c(c1)OCCO2	i	-3.0	-5.14*	-18.4	94.0	94.0	62.5%*	i
CCOC(=O)c1cc(C#N)c(SCC(=O)OC)[nH]c1=O	i	1.0	i	8.9	98.0	98.0	nt	nt
CC(=O)OC[C@]12CC[C@H]3[C@@](C)(CC[C@H]4C(C)(C)CCC[C@]34C)[C@@H]1C[C@H](C1=CC(=O)O[C@@H]1OC(C)=O)O2	nt	nt	nt	101.9	nt	nt	nt	nt
CCC(CC)NC(=O)CO/N=C/c1ccccc1OC(F)F	i	-2.0	i	5.3	96.0	96.0	nt	nt
N#C/C(=N\Nc1ccc([N+](=O)[O-])cc1)C(N)=S	i	-14.0	-9.42*	22.7	81.0	84.0	-9.8%*	i
CCCc1cc(O)c2c(C)cc(=O)oc2c1	i	7.0	-7.56*	9.6	110.0	104.0	48.0%*	i
Cc1cc(C)n2nc(SCc3ccccc3)nc2n1	i	5.0	i	3.0	105.0	107.0	nt	nt
Cc1occc1C(=O)N/N=C/c1sc(N2CCOCC2)nc1-c1ccccc1	i	-1.0	-9.14*	nt	104.0	100.0	i	i
COc1ccc(C(C[N+](=O)[O-])c2c(C)[nH]n(-c3ccccc3)c2=O)cc1 (configuration not stated)	i	4.0	i	155.4	104.0	107.0	nt	nt
Cc1ccc2[nH]c3c(c2c1)CN(C(=O)CN1CCN(Cc2ccc4c(c2)OCO4)CC1)CC3	i	10.0	-5.63*	2.6	104.0	117.0	38.0%*	i
SMILES	CHT PAM	MEKK2 mut-MEK5	CHT block	Mot1-301 SUMO	MEKK3 PB1 HTS	MEKK2 WT-MEK5	CHT block conf	HEK293 CHT ctr
CN1CCN(S(=O)(=O)c2cccc(C(=O)Nc3ccc(Br)cc3Br)c2)CC1	i	9.0	-10.4*	-13.6	105.0	114.0	8.7%*	i
O=C(CCC1CCCN(c2ncccn2)C1)NCc1ccc(F)c(F)c1 (configuration not stated)	i	-5.0	-5.78*	-15.0	101.0	91.0	63.9%*	i
Cc1ccc(-c2nn(-c3ccccn3)c(=O)c3ccccc23)cc1	i	-2.0	-5.22*	125.1	103.0	97.0	66.6%*	i
Cc1cc(C)cc(OCC(=O)OCC(=O)NC2CCCCCCC2)c1	i	nt	i	7.8	nt	nt	nt	nt
Cc1cc(=O)[nH]c(SCC(=O)c2ccc(C)c(C)c2)n1	i	-5.0	-7.28*	187.7	97.0	97.0	63.9%*	i
CCN(CC)S(=O)(=O)c1ccc(N2CCCC2)c(NC(=O)C2CCCCC2)c1	i	1.0	i	221.6	100.0	100.0	nt	nt
O=C(C[C@@H]1C/C=C\C[C@H](Cc2ccc(F)cc2)C(=O)OC[C@@H](c2ccccc2)NC1=O)NCCO	nt	nt	nt	-11.1	nt	nt	nt	nt
CC(C)(C)OC(=O)N1CCC(c2c(C(=O)NCC3CCN(C4CCCC4)C3)cnn2-c2ccccc2Cl)CC1 (configuration not stated)	i	5.0	i	-3.9	103.0	122.0	nt	nt
CCC1(CC)C(=O)C2=C3C1[C@H](C(=O)OC)C=C(C(=O)OC)C[C@H]3[C@H]1C(=O)NC(=O)[C@H]1[C@H]2C (some centres not stated)	i	1.0	i	3.7	105.0	101.0	nt	nt
CC1C(=O)N2CCCc3cc(NC(=O)C(=O)NCc4cccnc4)cc1c32 (configuration not stated)	i	nt	i	-10.4	nt	nt	nt	nt
Cc1ccc(Oc2ccc(NC(=O)Cn3ccsc3=N)cc2)cc1	i	20.0	-7.9*	-0.2	97.0	131.0	16.5%*	i
O=C(OCc1nc2ccccc2s1)c1ccc([N+](=O)[O-])o1	i	0.0	i	54.1	103.0	99.0	nt	nt
CC(=O)OC(C(=O)NC1CCCCC1)c1ccc(Cl)c(Cl)c1 (configuration not stated)	i	-5.0	-10.9*	-1.1	93.0	93.0	i	i
